Dicer inh = human Dicer pre-microRNA cleavage inhibition. Q9UPY3. cat-ELCCA pre-miR-21 Dicer processing, chemiluminescence; active compounds read high. z-score at 25 µM. actives 6% (n = 47,000). AID 1347074; in the data active = z-score above about 3, passing the limit was not always enough;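 note: higher signal means more uncleaved substrate so more Dicer inhibition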
A number is an active result; - = inactive. The sample as a whole holds a higher share of hits than the screen did.

SMILES | Dicer inh
Nc1cccc(C2=Nc3cccc4cccc(c34)N2)c1 | 3.18
O=C(O)CC(CC(=O)O)c1ccc(Cl)cc1 | -
NC(=O)c1c(NC(=O)c2ccc(Cl)cc2)sc2c1CCCC2 | -
COc1cc(C2Oc3ccccc3C3CC(c4ccccc4)=NN32)ccc1OC(C)=O (configuration not stated) | 4.5
CCCCOc1ccc(S(=O)(=O)n2cnc(C)c2)cc1 | -
O=C(NC(=O)N1CCN(c2ccc(C(F)(F)F)cc2[N+](=O)[O-])CC1)c1ccc([N+](=O)[O-])cc1 | -
O=c1[nH]c2ccc(S(=O)(=O)N3CCOCC3)cc2[nH]c1=O | -
CC(=O)N1c2ccccc2NC2=C(C(=O)CC(C)(C)C2)C1c1c(F)cccc1Cl (configuration not stated) | -
CC(C)N1C(=O)C(O)(CC(=O)c2ccc(F)cc2)c2ccccc21 (configuration not stated) | -
Cc1ccc(CN2C(=O)c3oc4ccc(F)cc4c(=O)c3C2c2ccc(O)cc2)cc1 (configuration not stated) | -
CCOc1ccc2c(c1)C(=O)c1cc(O)ccc1-2 | -
O=S(=O)(NCC1COc2ccccc2O1)c1ccccc1 (configuration not stated) | -
Cc1cccc(CNCc2ccc3c(c2)OCO3)c1 | -
CC(C(=O)NNC(=O)c1ccc(Cl)cc1)n1nnc(N2CCOCC2)n1 (configuration not stated) | -
CCCCOC(=O)C1=C(C)NC2=C(C(=O)CC(C)(C)C2)C1c1cccc(Cl)c1 (configuration not stated) | -
CC1(C)CC(=O)C2=C(C1)c1c(ccc3ccccc13)NC2c1ccc(O)cc1 (configuration not stated) | -
COC(=O)c1ccccc1NC(=S)N(C)N | -
CSc1nc(-c2ccco2)nn1C(=O)c1ccccc1 | 3.42
C#CCN1C(=O)C(O)(CC(=O)c2ccc(C)cc2C)c2ccccc21 (configuration not stated) | -
CCN1C(=O)C2(/C(=C(/O)c3ccc(C)c(F)c3)C(=O)C(=O)N2CCN2CCOCC2)c2ccccc21 (configuration not stated) | -
O=C(CSc1nc2ccccc2s1)N1CCc2c([nH]c3ccccc23)C1C(F)(F)F (configuration not stated) | -
O=C1C(=O)N(Cc2ccc(Cc3ccc(CN4C(=O)C(=O)c5ccccc54)cc3)cc2)c2ccccc21 | -
CCOc1ccccc1C1Nc2ccc(C)cc2-c2cc(C)nn21 (configuration not stated) | 4.1
CCCCOc1cccc(C2c3c(oc4ccccc4c3=O)C(=O)N2c2nccs2)c1 (configuration not stated) | -
COC(=O)c1sc(SC)c2c1CC(C)(C)CC2=O | -
SMILES | Dicer inh
Fc1ccccc1CN1CCN(Cc2c[nH]c3ccccc23)CC1 | 3.66
CCCn1c(=O)c2[nH]cnc2n(-c2ccc(Cl)cc2)c1=O | -
CCn1c[n+](CC(O)COc2ccccc2)c2ccccc21 (configuration not stated) | -
CN1CCc2c(sc3c2C(=O)NC(/C=C\c2ccccc2)N3)C1 (configuration not stated) | -
CCOC(=O)C1=C(C)NC2=C(C(=O)CC(C)(C)C2)C1c1ccc(OC(C)=O)c(OC)c1 (configuration not stated) | -
Cc1cc(=O)[nH]c(SCc2cn3c(C)cccc3n2)n1 | 4.8
CCc1c(O)nc(SCCN(CC)CC)[nH]c1=O | -
COCCOC(=O)C1=C(C)NC2=C(C(=O)CCC2)C1c1ccc(C)s1 (configuration not stated) | -
Cn1c(CSc2ccnc3cc(Cl)ccc23)nnc1SCC(=O)N1CCOCC1 | -
CC1=CC(C)C(CN(C2CCCCC2)S(=O)(=O)c2ccc(N)cc2)C(C)C1 (configuration not stated) | -
CCOc1ccc(S(=O)(=O)N2CN3CCN(C3)C2)cc1 | 3.2
CC(=O)n1nc(-c2cccnc2)nc1N | 5.53
COC(=O)COc1ccc2c(c1)C(=O)c1cc(OCC(=O)OC)ccc1-2 | -
Cc1nc(N=Nc2ccc(S(=O)(=O)O)cc2S(=O)(=O)O)c(COP(=O)(O)O)c(C=O)c1O | 3.1
Cc1ccc(NC(=S)N2CCCc3cccc(C)c32)c(C)c1 | -
O=C(Nc1ccc(Cl)cc1)c1cncc(C#Cc2ccccc2)c1 | -
COC(=O)c1ccc(-n2nnnc2SCc2ccccn2)cc1 | -
Cc1ccsc1/C=C/c1cc(C(F)(F)F)[nH]c(=O)n1 | -
O=C(O)c1ccccc1C(=O)c1ccc(-c2ccccc2)cc1 | -
O=C(O)CCCC(=O)Nc1ccn(-c2ccccc2)n1 | -
Cc1c(NC(=O)CSc2nnc3c4ccccc4n(C)c3n2)c(=O)n(-c2ccccc2)n1C | 3.23
O=C(c1ccc(N2C(=O)C3CC=C(Cl)CC3C2=O)cc1)N1CCOCC1 (configuration not stated) | 4.5
C=COC(=O)CSc1nc(C)c(CC)c(C)c1C#N | -
Cc1cc(C)c2nc(Nc3nc4ccccc4c(=O)[nH]3)nc(C)c2c1 | -
Cc1ccc2onc(OC(=O)NC(C)(C)C)c2c1 | -
SMILES | Dicer inh
Cn1c(=O)c2c(nc(SCc3nn[nH]n3)n2Cc2ccccc2)n(C)c1=O | -
Cc1nc2ccc([N+](=O)[O-])cc2nc1C | -
COc1cccc(Nc2nc(Cl)nc(Nc3cccc(OC)c3)n2)c1 | -
COc1ccc(Br)cc1C1Nc2c(C)cccc2-c2cc(C)nn21 (configuration not stated) | -
Cn1nc(C2CC2)cc1NC(=O)COc1ccc(Cl)cc1Cl | -
O=C(OCc1ccccc1)c1sc2ccccc2c1Cl | -
COc1cc(C2c3c(oc4ccc(Cl)cc4c3=O)C(=O)N2Cc2ccc3c(c2)OCO3)ccc1O (configuration not stated) | -
COC(=O)C1=C(C)NC2=C(C(=O)CC(c3ccc(OC)c(OC)c3)C2)C1c1ccc(SC)cc1 (configuration not stated) | -
O=C(Nc1sc2c(c1C(=O)O)CCCCC2)c1ccco1 | -
COc1cc(C2Nc3ccc(C(=O)c4ccccc4)cc3NC3=C2C(=O)CCC3)ccc1OC(C)=O (configuration not stated) | -
Cn1c(=O)n(CC(=O)O)c(=O)c2c1nc1n2CCCN1c1ccc(F)cc1 | -
CC1=C(C(=O)OCC(C)C)C(c2ccc(F)cc2)C2=C(CC(c3ccccc3)CC2=O)N1 (configuration not stated) | -
Oc1cc2c(cc1C(c1ccc(C(F)(F)F)cc1)N1CCOCC1)OCO2 (configuration not stated) | 6.5
COCCNC(=O)c1cnn2c1NC(c1ccc(Br)cc1)CC2C(F)(F)F (configuration not stated) | 4.3
C=CCOc1cccc(C2c3c(oc4ccccc4c3=O)C(=O)N2c2ccccn2)c1 (configuration not stated) | -
Cc1ccc(OCC(O)CN2C(=O)NC(C)(C)C2=O)cc1 (configuration not stated) | -
CN(NC(=S)Nc1cc(Cl)ccc1Cl)c1ccc(C(F)(F)F)cc1[N+](=O)[O-] | -
CSc1cccc(NC(=O)CN(c2ccccc2)S(=O)(=O)N(C)C)c1 | -
CC1=C(C(=O)OC2CCCCC2)C(c2coc3ccc(C)cc3c2=O)C2=C(CCCC2=O)N1 (configuration not stated) | 3.24
COc1cc(C2c3c(oc4ccc(F)cc4c3=O)C(=O)N2Cc2ccc(C)cc2)ccc1O (configuration not stated) | 4.8
CCCN(CCC)C(=O)C1Sc2nnc(C)n2NC1c1ccc(Cl)cc1 (configuration not stated) | -
CCn1c2c(c(=O)[nH]c1=O)C(c1cccc3ccccc13)C1=C(N2)c2ccccc2C1=O (configuration not stated) | 3.4
Cc1cccc(C(=O)c2ccccc2C(=O)O)c1 | -
OC(CN1CCCC1)Cn1c2ccc(Cl)cc2c2cc(Cl)ccc21 (configuration not stated) | -
CCOC(=O)c1nc(Nc2ccc(N3CCCC3)cc2)c2ccccc2n1 | -
CSc1ssc(=Nc2ccc(F)c(F)c2)c1-c1ccccc1 | 3.6
C(=C\c1nc2ccccc2o1)/c1ccccc1 | -
Cc1ccc(-c2ccc(C)c([N+](=O)[O-])c2)cc1[N+](=O)[O-] | -
O=C(NC(=S)NN1CCCCC1)c1csc([N+](=O)[O-])c1 | -
O=C(c1ccncc1)N(c1cc2sc(=O)oc2c2ccccc12)S(=O)(=O)c1cccs1 | -

Bioassay records: PubChem, Center for Chemical Genomics, University of Michigan
